According to the supplement of paper PMC7411640:
Structures can show the parent of a compound that is named as a salt.

Tested on: MDA-MB-468
Test: phospho-S6 immunofluorescence (DAPI-normalised), per-plate z-score; higher = higher phospho-S6 signal (less pathway suppression)
Settings: 24 h
Protocol: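 GPCR-targeted compound library (MedChemExpress HY-L006) tested on MDA-MB-468 PTEN-null TNBC cells in 384-well plates at 0.1, 1 or 10 uM, combined with vehicle, GDC0941 450 nM or lapatinib 1 uM, for 24 h. Phospho-S6 (S240/244) immunofluorescence normalised to DAPI and expressed as a per-plate z-score; values are the mean of biological triplicates.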

| Structure (SMILES) | phospho-S6 immunofluorescence (z-score) (co-treatment: GDC0941 450 nM) | phospho-S6 immunofluorescence (z-score) (co-treatment: lapatinib 1 uM) | phospho-S6 immunofluorescence (z-score) (co-treatment: vehicle) |
| --- | --- | --- | --- |
| CCc1cc(/C(C)=N/OCc2ccc(C3CCCCC3)c(C(F)(F)F)c2)ccc1CN1CC(C(=O)O)C1 [Siponimod] (compound 10 µM) | -0.49 | 0.38 | 0.15 |
| c1cnc(NCc2ccc(CNc3ncccn3)cc2)nc1 (compound 10 µM) | -0.12 | -0.26 | -0.11 |
| COc1cc2nc(N3CCN(C(=O)c4ccco4)CC3)nc(N)c2cc1OC [Prazosin (hydrochloride)] (compound 10 µM) | 2.1 | 0.54 | 0.24 |
| CSc1ccc2c(c1)N(CCC1CCCCN1C)c1ccccc1S2 (stereo not drawn) [Thioridazine (hydrochloride)] (compound 10 µM) | -5.09 | -8.27 | -7.88 |
| C[C@@H](OC[C@@]1(c2ccccc2)CC[C@]2(CCC(=O)N2)CN1)c1cc(C(F)(F)F)cc(C(F)(F)F)c1 [Rolapitant] (compound 10 µM) | -4.35 | -3.8 | -0.65 |
| COc1ccc(CNC(=O)c2sc3nc(C)cc(C)c3c2N)cc1 (compound 10 µM) | -1.98 | 1.66 | 0.34 |
| C[C@](N)(Cc1ccc(O)c(O)c1)C(=O)O (compound 10 µM) | -0.58 | 0.11 | -0.1 |
| COc1ccc2cc(OCC3(C(=O)O)CN(C(=O)c4ccc(F)cc4)C3)ccc2c1 (compound 10 µM) | -1.13 | 0.61 | 0.47 |
| COc1cc(N)cn[n+]1-c1ccccc1 [Amezinium (methylsulfate)] (compound 10 µM) | -0.21 | 1.19 | 0.03 |
| O=C1CCc2ccc(OCCCCN3CCN(c4cccc(Cl)c4Cl)CC3)cc2N1 [Aripiprazole] (compound 10 µM) | -3.14 | -5.16 | -3.2 |
| CC(C)OC(=O)N1CCC(Oc2ncnc3c2cnn3-c2ccc(S(C)(=O)=O)cc2F)CC1 (compound 10 µM) | -0.32 | -0.15 | -0.38 |
| Cc1noc(-c2ccc(-c3ccc(CC(=O)O)cc3)cc2)c1NC(=O)O[C@H](C)c1ccccc1 (compound 10 µM) | 0.62 | 1.57 | 0.63 |
| OCc1cc(C(O)CNCCCCCCOCCCCc2ccccc2)ccc1O (stereo not drawn) [Salmeterol (xinafoate)] (compound 10 µM) | 1.01 | -2.27 | 2.28 |
| CCCCc1nc(C)c(CC(=S)N(C)C)c(=O)n1Cc1ccc(-c2ccccc2-c2nnn[nH]2)cc1 [Fimasartan] (compound 10 µM) | 0.34 | 1.66 | -0.04 |
| O=C(O[C@@H]1C[C@@H]2C[C@H]3C[C@H](C1)N2CC3=O)c1c[nH]c2ccccc12 [Dolasetron] (compound 10 µM) | -0.34 | -0.11 | -0.46 |
| COC(=O)N(C)c1c(N)nc(-c2nn(Cc3ccccc3F)c3ncccc23)nc1N [Riociguat] (compound 10 µM) | -0.84 | 0.03 | -0.56 |
| O=C1CC2(CCCC2)CC(=O)N1CCCCN1CCN(c2ncccn2)CC1 [Buspirone (hydrochloride)] (compound 10 µM) | 0.3 | 0.17 | 0.69 |
| O=C(Nc1cccc2c(=O)cc(-c3nnn[nH]3)oc12)c1ccc(OCCCCc2ccccc2)cc1 [Pranlukast (hemihydrate)] (compound 10 µM) | 1.61 | 1.07 | 0.31 |
| OC[C@H]1O[C@@H](n2cnc3c(NCc4ccc(O)cc4)ncnc32)[C@H](O)[C@@H]1O [N6-(4-Hydroxybenzyl)adenosine] (compound 10 µM) | -0.95 | 1.31 | 0.96 |
| CN1CCN(C2=Nc3cc(Cl)ccc3Nc3ccccc32)CC1 [Clozapine] (compound 10 µM) | -0.16 | -0.32 | -0.32 |
| CC1=C(C)C(=O)C(C(CCCCCC(=O)O)c2ccccc2)=C(C)C1=O (stereo not drawn) [Seratrodast] (compound 10 µM) | 1.01 | 1.15 | 0.08 |
| CN/C(=N\CCSCc1nc[nH]c1C)NC#N [Cimetidine] (compound 10 µM) | 0.86 | 0.64 | -0.63 |
| Clc1ccccc1CN1CCc2sccc2C1 [Ticlopidine (hydrochloride)] (compound 10 µM) | -1.14 | -0.33 | -0.63 |
| OC(CCN1CCCCC1)(c1ccccc1)C1CC2C=CC1C2 (stereo not drawn) [Biperiden (Hydrochloride)] (compound 10 µM) | -1.68 | -0.97 | -1.56 |
| O=c1cc(CN2CCOCC2)occ1OCCCCCSc1ccnc2cc(C(F)(F)F)ccc12 (compound 10 µM) | -2.93 | -3.04 | -3.82 |
| OC[C@H]1O[C@@H](n2cnc3c(N[C@H]4CCC[C@@H]4O)ncnc32)[C@H](O)[C@@H]1O (compound 10 µM) | 0.54 | 0.82 | 0.2 |

| Structure (SMILES) | phospho-S6 immunofluorescence (z-score) (co-treatment: GDC0941 450 nM) | phospho-S6 immunofluorescence (z-score) (co-treatment: lapatinib 1 uM) | phospho-S6 immunofluorescence (z-score) (co-treatment: vehicle) |
| --- | --- | --- | --- |
| Cc1ccccc1C(=O)Nc1ccc(C(=O)N2CCCC(O)c3cc(Cl)ccc32)c(C)c1 (stereo not drawn) [Tolvaptan] (compound 10 µM) | 0.01 | -1.6 | -0.25 |
| CC1(C)CN2C(CSC(=NC3CCCCC3)NC3CCCCC3)=CSC2=N1 [IT1t (dihydrochloride)] (compound 10 µM) | -2.08 | -0.41 | -1.11 |
| Cc1ccccc1C(=O)Nc1ccc(C(=O)N2CCCC(N(C)C)c3ccccc32)cc1 (stereo not drawn) [Mozavaptan] (compound 10 µM) | -0.25 | -0.18 | -0.16 |
| CC(C)(Cc1ccc2ccccc2c1)NC[C@@H](O)COc1cccc(Cl)c1C#N (compound 10 µM) | -3.37 | -8.76 | -10.1 |
| NCCCCN(Cc1nc2ccccc2[nH]1)[C@H]1CCCc2cccnc21 [AMD-070 (hydrochloride)] (compound 10 µM) | -4.2 | -3.44 | -3.01 |
| C[C@]12CCC(=O)C=C1CC[C@@H]1[C@@H]2[C@@H](O)C[C@@]2(C)[C@H]1CC[C@]2(O)C(=O)CO [Hydrocortisone] (compound 10 µM) | -4.8 | -4.13 | -2.96 |
| C[C@@H]1C[C@H]2[C@@H]3CCC4=CC(=O)C=C[C@]4(C)[C@@]3(F)[C@@H](O)C[C@]2(C)[C@@]1(O)C(=O)CO [Dexamethasone] (compound 10 µM) | 0.1 | 0.34 | 1.02 |
| Cc1ccccc1N1CCN(CCc2nnc3n2CCCC3)CC1 [Dapiprazole (hydrochloride)] (compound 10 µM) | 0.31 | -0.49 | -0.32 |
| CC(C)=CCC[C@](C)(O)[C@H]1CC[C@]2(C)[C@@H]1[C@H](O)C[C@@H]1[C@@]3(C)CC[C@H](O)C(C)(C)[C@@H]3[C@@H](O)C[C@]12C [(20S)-Protopanaxatriol] (compound 10 µM) | -1.71 | -2.12 | -0.03 |
| OCC1OC(n2cnc3c(NC4CCCCC4)ncnc32)C(O)C1O (stereo not drawn) [N6-Cyclohexyladenosine] (compound 10 µM) | -0.37 | 1.37 | 0.6 |
| Cc1nc2c([nH]1)-c1ccccc1N(C(=O)c1ccc(NC(=O)c3ccccc3-c3ccccc3)cc1)CC2 [Conivaptan (hydrochloride)] (compound 10 µM) | 0.65 | 0.52 | 0.94 |
| CCOC(=O)N1CCC(NCCNC(=O)c2ccccc2C)CC1 (compound 10 µM) | 0.96 | -0.15 | 1.13 |
| CCN(CC)Cc1ccc(C(=O)N(CCc2ccccc2OC)[C@@H]2CCNC2)cc1 (compound 10 µM) | 0.19 | 0.1 | 0.12 |
| C[C@H](NC(=O)CNC(=O)c1cccc(Cl)c1)c1ccccc1 (compound 10 µM) | 0.04 | 0.45 | 0.46 |
| CCCN[C@@H]1CCc2nc(N)sc2C1 [Dexpramipexole (dihydrochloride)] (compound 10 µM) | 1.16 | 0.15 | 0.4 |
| C[C@@H](O[C@H]1OCCN(Cc2nn(P(=O)(O)O)c(=O)[nH]2)[C@H]1c1ccc(F)cc1)c1cc(C(F)(F)F)cc(C(F)(F)F)c1 [Fosaprepitant (dimeglumine)] (compound 10 µM) | -2.28 | -0.65 | 0.39 |
| COCCCN1CCC(NC(=O)c2cc(Cl)c(N)c3c2OCC3)CC1 [Prucalopride (succinate)] (compound 10 µM) | -1.08 | -0.3 | -1.84 |
| CN(C)CCSSCCNC(=O)C1CCN(C(=O)CSc2ccc(Cl)cc2)CC1 [6H05 (trifluoroacetate)] (compound 10 µM) | -1.17 | 2.33 | -0.23 |
| CN1CCN(C2=Nc3ccccc3Oc3ccc(Cl)cc32)CC1 [Loxapine] (compound 10 µM) | 0.6 | -0.55 | 0.95 |
| Cc1ccc(C(=O)Nc2ccc(S(=O)(=O)O)c3cc(S(=O)(=O)O)cc(S(=O)(=O)O)c23)cc1NC(=O)c1cccc(NC(=O)Nc2cccc(C(=O)Nc3cc(C(=O)Nc4ccc(S(=O)(=O)O)c5cc(S(=O)(=O)O)cc(S(=O)(=O)O)c45)ccc3C)c2)c1 [Suramin (sodium salt)] (compound 10 µM) | 0.54 | 1.39 | -0.09 |
| O=c1[nH]c2ccccc2n1CCN1CCN(c2cccc(C(F)(F)F)c2)CC1 [Flibanserin] (compound 10 µM) | -0.19 | -0.04 | 0.48 |
| Cc1ccc(/C(=C\CN2CCCC2)c2cccc(/C=C/C(=O)O)n2)cc1 [Acrivastine] (compound 10 µM) | 0.27 | 0.6 | 0.62 |
| CC(C)(C)NCC(O)COc1cccc2c1CCC(=O)N2 (stereo not drawn) [Carteolol (hydrochloride)] (compound 10 µM) | 0.64 | 0.45 | -0.38 |
| COc1cc(C(=O)NS(=O)(=O)c2ccccc2C)ccc1Cc1cn(C)c2ccc(NC(=O)OC3CCCC3)cc12 [Zafirlukast] (compound 10 µM) | -2.01 | -0.41 | 0.19 |
| O=C(NC(Cc1cc(=O)[nH]c2ccccc12)C(=O)O)c1ccc(Cl)cc1 (stereo not drawn) [Rebamipide] (compound 10 µM) | 0.69 | 1.1 | 0.16 |
